In PubChem BioAssay (EPA / NIEHS):
Inconclusive results are not listed. Activity calls are given as the source filed them. How the source made its calls, unless noted: active means hit-call score of the fitted dose curve at least 0.9, where 1 is the maximum; inactive means score below 0.9.

What was measured:
[1] = IUF_NPC1b_proliferation_BrdU_72hr: Leibniz Research Institute for Environmental Medicine (IUF) 72-hour Neural Progenitor Cell Bromodeoxyuridine (BrdU) Proliferation Assay (NPC1b) (AID 2284207)
Outline: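 BrdU luminescence ELISA quantified DNA synthesis over the last 16 h of a 72 h exposure, fitted against DMSO. Primary hNPC spheres from gestational week 16-19 cortex grown with EGF/FGF at 37C, pH 7.2-7.6.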

[2] = IUF_NPC1a_proliferation_area_72hr: Leibniz Research Institute for Environmental Medicine (IUF) 72-hour Neural Progenitor Cell Proliferation Area Assay (NPC1a) (AID 2284208)
Outline: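 hNPC spheres (human fetal cortex, GW 16-19), one per poly-Hema U-bottom well; EGF+FGF medium; dosed day 0, no re-dosing; 72 h, 37C, 5% CO2; phase-contrast sphere area; DMSO = baseline; minus-GF = positive ctrl.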

[3] = IUF_NPC1_viability_72hr: Viability Assessment at 72 hours in the Leibniz Research Institute for Environmental Medicine (IUF) Neural Progenitor Cell Proliferation Assay (NPC1) (AID 2284209)
Outline: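 Human fetal-cortex neural progenitor spheres (0.25–0.35 mm, one per well) grown in EGF/FGF proliferation medium at 37C, pH 7.2-7.6, exposed 72 h without renewal; viability read as alamar blue resazurin-to-resorufin fluorescence relative to DMSO.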

[4] = CCTE_Mundy_HCI_Cortical_Synap_Neur_Matur_NeuriteSpotCountPerNeuriteLength: CCTE's Synaptogenesis and Neurite Maturation Assay in rat cortical cells for Neurite Spot Count per Neurite Length, Mundy Lab (AID 2284210)
Outline: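 Rat primary cortical cultures, AraC added at DIV 5 to suppress glia; chemical exposure from DIV 7 to DIV 12. Fixed cells stained for MAP2 and synaptophysin plus Hoechst; synaptophysin puncta per neurite length quantified by high-content imaging, relative to DMSO.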

[5] = CCTE_Mundy_HCI_Cortical_NOG_NeuriteLength: CCTE's Neurite Outgrowth Assay in rat cortical cells for Neurite Length, Mundy Lab (AID 2284213)
Outline: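 Neurite length was read by high-content imaging of βIII-tubulin-labelled neurites in rat primary cortical cultures. Activity was fitted relative to DMSO.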

[6] = CCTE_Mundy_HCI_Cortical_Synap_Neur_Matur_NeuriteLength: CCTE's Synaptogenesis and Neurite Maturation Assay in rat cortical cells for Neurite Length, Mundy Lab (AID 2284214)
Outline: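 Rat primary cortical cells were plated, treated with AraC at DIV 5 to arrest glial growth, then chemical-dosed with media change at DIV 7 through DIV 12. Fixed cells stained for MAP2, synaptophysin and Hoechst; neurite length quantified by high-content imaging.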

[7] = CCTE_Mundy_HCI_Cortical_Synap_Neur_Matur_NeuriteSpotCountPerNeuron: CCTE's Synaptogenesis and Neurite Maturation Assay in rat cortical cells for Neurite Spot Count per Neuron Count, Mundy Lab (AID 2284215)
Outline: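 Read-out: neurite-associated synaptophysin puncta per neuron, imaged by high-content analysis after MAP2, synaptophysin and Hoechst staining. Rat primary cortical cultures, dosed DIV 7 through DIV 12; DMSO served as baseline.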

[8] = CCTE_Mundy_HCI_Cortical_Synap_Neur_Matur_SynapseCount: CCTE's Synaptogenesis and Neurite Maturation Assay in rat cortical cells for Synapse Count, Mundy Lab (AID 2284218)
Outline: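 Rat primary cortical cells in 96-well plates received AraC at DIV 5 and were dosed with chemicals at DIV 7 with media change, through DIV 12 (288.33 h). Synapses per neuron counted by high-content imaging of MAP2/synaptophysin/Hoechst staining, versus DMSO baseline.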

[9] = CCTE_Mundy_HCI_hN2_NOG_NeuriteCount: CCTE's Neurite Outgrowth Assay in human hN2 cells for Neurite Count, Mundy Lab (AID 2284219; active means hit-call score of the fitted dose curve at least 0.9, where 1 is the maximum)
Outline: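 In this morphology assay, hNP1-derived neurons received test chemical 2 h post-plating and were fixed two days later in warm paraformaldehyde/sucrose containing Hoechst 33342. Neurites, labelled by rabbit anti-βIII-tubulin (1:800) and Alexa Fluor-488 (1:500), were counted automatically.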

[10] = CCTE_Mundy_HCI_hN2_NOG_NeuriteLength: CCTE's Neurite Outgrowth Assay in human hN2 cells for Neurite Length, Mundy Lab (AID 2284220; active means hit-call score of the fitted dose curve at least 0.9, where 1 is the maximum)
Outline: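 Read-out is neurite length from high-content imaging of βIII-tubulin/Alexa Fluor-488-labelled neurons, referenced to DMSO controls.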

[11] = CCTE_Mundy_HCI_hN2_NOG_NeuronCount: CCTE's Neurite Outgrowth Assay in human hN2 cells for Neuron Count, Mundy Lab (AID 2284221; active means hit-call score of the fitted dose curve at least 0.9, where 1 is the maximum)
Outline: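 Read-out is the number of betaIII-tubulin-positive neurons imaged by automated high-content analysis, with DMSO as negative control.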

[12] = UKN4_HCS_LUHMES_cell_viability: Viability Assessment in the University of Konstanz (UKN) Leist Lab Neurite Outgrowth Assay in human LUHMES cells (UKN4) (AID 2284232)
Outline: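 LUHMES cells differentiated 2 days, replated without cAMP/GDNF, then exposed to compounds for 24 h from attachment. Viability read by high-content fluorescence imaging after 30 min live-staining with H-33342 and calcein-AM; bidirectional fit relative to DMSO baseline.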

[13] = UKN2_HCS_IMR90_cell_viability: Viability Assessment in the University of Konstanz (UKN) Leist Lab Neural Crest Cell Migration Assay in human induced IMR90 Pluripotent Stem Cells (UKN2) (AID 2284233);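 further: viability of neural crest cells differentiated from IMR90 iPSC measured by calcein-AM fluorescence imaging; cells exposed to compound for 24 h after a 24 h migration phase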
Outline: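 Neural crest cells derived from IMR90 iPSC migrate into a stopper-free zone for 24 h in EGF/FGF medium, then are exposed to compound for 24 h. Viability assessed by calcein-AM and Hoechst staining with high-content imaging, fitted bidirectionally versus DMSO.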

[14] = CCTE_Mundy_HCI_Cortical_NOG_NeuronCount: CCTE's Neurite Outgrowth Assay in rat cortical cells for Neuron Count, Mundy Lab (AID 2284236; active means hit-call score of the fitted dose curve at least 0.9, where 1 is the maximum;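 further: neurons counted by imaging betaIII-tubulin and Hoechst stained cortical cells; cells exposed to compound for about 48 hours before fixation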)
Outline: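 Read-out: neuron number by high-content imaging of betaIII-tubulin (Alexa Fluor-488) and Hoechst-labelled rat primary cortical cells.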

[15] = CCTE_Mundy_HCI_hNP1_Casp3_7: CCTE's Caspase-Glo 3/7 Assay in human neuroprogenitor cells for Apoptosis, Mundy Lab (AID 2284240)
Outline: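 Luminescent caspase-3/7 readout, 26.5 h post-dose, in human neural progenitor cells from WA09 embryonic stem cells. Cells grew 40–44 h at 37 °C, 5% CO2 before chemical addition. Activity analysed as signal increase over DMSO baseline.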

[16] = IUF_NPC2c_oligodendrocyte_migration_120hr: Leibniz Research Institute for Environmental Medicine (IUF) 120-hour Neural Progenitor Cell Migration Assay for Oligodendrocyte Migration (NPC2c) (AID 2284297);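 further: O4-positive oligodendrocyte migration distance divided by radial glia migration distance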
Outline: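 hNPC spheres (GW 16-19 cortex), PDL/laminin, DMEM/F12 3:1 + 1% N2, 37C. Dosing day 0–5, half feed day 3, DMSO ≤0.1%. Fixed 120 h; O4 ICC + Hoechst, HCI. Readout: mean oligodendrocyte distance from sphere edge / radial glia distance.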

[17] = IUF_NPC2a_radial_glia_migration_120hr: Leibniz Research Institute for Environmental Medicine (IUF) 120-hour Neural Progenitor Cell Migration Assay for Radial Glia Migration (NPC2a) (AID 2284298)
Outline: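 Hoechst-stained nuclei imaged at 120 h; algorithm maps sphere core by densest nuclei, sets migration edge at density threshold, gives radial glia migration distance (um) per well vs DMSO. hNPC spheres (0.3 mm), PDL/laminin, DMEM/F12 3:1 + 1% N2.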

[18] = IUF_NPC2a_radial_glia_migration_72hr: Leibniz Research Institute for Environmental Medicine (IUF) 72-hour Neural Progenitor Cell Migration Assay for Radial Glia Migration (NPC2a) (AID 2284299)
Outline: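 Human fetal cortex (GW 16-19) neural progenitor spheres, 0.3 mm, plated on poly-D-lysine/laminin in N2 differentiation medium with compound from day 0. Radial glia migration distance (um, sphere core edge to migration edge) measured manually in four directions on 72 h brightfield images; well mean used.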

[19] = IUF_NPC2b_neuronal_migration_120hr: Leibniz Research Institute for Environmental Medicine (IUF) 120-hour Neural Progenitor Cell Migration Assay for Neuron Migration (NPC2b) (AID 2284300)
Outline: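 hNPC spheres, PDL/laminin, DMEM:F12 3:1 + 1% N2, 37C/5% CO2; 7 concentrations + solvent control (DMSO ≤0.1%), 5 d exposure, half-feed day 3. Fix 120 h, TUBB3 ICC, HCI: mean neuron migration distance ÷ glia distance.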

[20] = IUF_NPC3_neuronal_differentiation_120hr: Leibniz Research Institute for Environmental Medicine (IUF) 120-hour Neuronal Differentiation Assay (NPC3) (AID 2284301)
Outline: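 Human fetal (GW 16-19) neural progenitor spheres (0.3 mm) plated on poly-D-lysine/laminin in N2 differentiation medium, exposed 120 h at 37C with half-medium renewal day 3; 7 concentrations. TUBB3+ cells as % of Hoechst nuclei, CNN-identified; DMSO baseline.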

[21] = IUF_NPC4_neurite_length_120hr: Leibniz Research Institute for Environmental Medicine (IUF) 120-hour Neuronal Morphology Assay for Neurite Length (NPC4) (AID 2284302)
Outline: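 Human fetal neural progenitor spheres (0.3 mm) plated on poly-D-lysine/laminin in N2 differentiation medium, exposed from day 0 for 120 h with half-medium refresh at day 3, 37C. Mean neurite length (um) of TUBB3-positive neurons from skeletonized immunostaining images; DMSO ≤0.1%.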

[22] = IUF_NPC5_oligodendrocyte_differentiation_120hr: Leibniz Research Institute for Environmental Medicine (IUF) 120-hour Oligodendrocyte Differentiation Assay (NPC5) (AID 2284304; active means hit-call score of the fitted dose curve at least 0.9, where 1 is the maximum;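 further: primary human fetal neural progenitor spheres plated to migrate and differentiate; share of O4-positive cells among Hoechst nuclei found by CNN image analysis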)
Outline: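 hNPC spheres, fetal cortex GW 16-19; PDL/laminin, DMEM:F12 3:1 + 1% N2, 37C/5% CO2; 7 concentrations + solvent control, 5 d exposure, half-change day 3. Readout: %O4+ of Hoechst+ nuclei in migration area, CNN classification; DMSO baseline.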

[23] = IUF_NPC4_neurite_area_120hr: Leibniz Research Institute for Environmental Medicine (IUF) 120-hour Neuronal Morphology Assay for Neurite Area (NPC4) (AID 2284305; active means hit-call score of the fitted dose curve at least 0.9, where 1 is the maximum)
Outline: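 Human fetal neural progenitor spheres (0.3 mm) plated on poly-D-lysine/laminin in N2 differentiation medium, exposed 120 h (7 concentrations, DMSO ≤0.1%, half-medium refresh day 3). Fixed, TUBB3 immunostained; mean neurite area per neuron by Omnisphero skeletonization.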

[24] = IUF_NPC2-5_cytotoxicity_72hr: Cytotoxicity Assessment at 72 hours in the Leibniz Research Institute for Environmental Medicine (IUF) Neural Progenitor Cell Migration and Differentiation Assay for Cytotoxicity (NPC2-5) (AID 2284306; active means hit-call score of the fitted dose curve at least 0.9, where 1 is the maximum;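 further: LDH release into supernatant measured by resorufin fluorescence marking membrane damage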)
Outline: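 Human fetal primary neural progenitor spheres (0.3 mm) plated on poly-D-lysine/laminin in N2 differentiation medium, exposed from day 0 at 37C. LDH-dependent resazurin-to-resorufin fluorescence in supernatant at 72 h; 7 concentrations, DMSO at most 0.1%.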

[25] = IUF_NPC2-5_cytotoxicity_120hr: Cytotoxicity Assessment at 120 hours in the Leibniz Research Institute for Environmental Medicine (IUF) Neural Progenitor Cell Migration and Differentiation Assay (NPC2-5) (AID 2284307; active means hit-call score of the fitted dose curve at least 0.9, where 1 is the maximum)
Outline: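 hNPC spheres on PDL/laminin, N2 medium, 37C; 7 concs + solvent control, DMSO ≤0.1%; 5-day exposure, half medium changed day 3. LDH in supernatant at 120 h, resazurin→resorufin fluorescence, gain-of-signal.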

[26] = IUF_NPC2-5_cell_number_120hr: Cell Number Assessment at 120 hours in the Leibniz Research Institute for Environmental Medicine (IUF) Neural Progenitor Cell Migration and Differentiation Assay (NPC2-5) (AID 2284308);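 further: count of Hoechst-stained nuclei in migration zone around plated human neural progenitor spheres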
Outline: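 Hoechst-stained nuclei within the migration area were counted by automated high content imaging after 120 h. Single hNPC spheres differentiated on poly-D-lysine/laminin in DMEM/F12 (3:1) with 1% N2, compound present throughout, DMSO ≤0.1%.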

[27] = IUF_NPC2-5_viability_120hr: Viability Assessment at 120 hours in the Leibniz Research Institute for Environmental Medicine (IUF) Neural Progenitor Cell Migration and Differentiation Assay (NPC2-5) (AID 2284312)
Outline: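 Human fetal neural progenitor spheres (0.3 mm) plated on poly-D-lysine/laminin in N2 differentiation medium, exposed 120 h with half-medium refresh at day 3. Viability by alamar blue resazurin fluorescence; 7 concentrations, DMSO max 0.1%.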

Measured: outcome

CC(C)(C)NCC(O)c1cc(O)cc(O)c1 (configuration not stated)
inactive: all assays above
